# Source: PubChem BioAssay (Broad Institute)
# SIRT5 inh: blocks human SIRT5 desuccinylation of peptide; AID 652115; Purified SirT5, succinyl-peptide AMC, trypsin-coupled fluorescence; Q9NXA8; 1.1% of 330,000 active; inhibition, % at 15 µM; in the data active means inhibition above about 15%
# Target sequence (Q9NXA8 whole entry, looked up): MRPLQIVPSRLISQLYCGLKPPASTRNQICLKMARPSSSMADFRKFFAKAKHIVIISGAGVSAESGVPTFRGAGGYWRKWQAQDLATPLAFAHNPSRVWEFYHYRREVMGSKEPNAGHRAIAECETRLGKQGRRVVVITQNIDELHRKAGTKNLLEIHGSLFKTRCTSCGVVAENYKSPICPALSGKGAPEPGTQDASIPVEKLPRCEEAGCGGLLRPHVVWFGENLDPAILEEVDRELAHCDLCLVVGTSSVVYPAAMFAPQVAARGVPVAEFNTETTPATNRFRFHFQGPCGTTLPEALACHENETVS
# ERAP1 HTS inh: ERAP1 (human) enzyme inhibition; inhibition, % at 10.7 µM; recombinant ERAP1, Leu-AMC fluorescence, 60 min; 0.15% of 340,000 active; Q9NZ08;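 active means mean replicate inhibition of at least 30%, or all replicates individually reaching that 30% level; inactive means mean below 30% and not every replicate reaching it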
# ERp5 inh: inhibitors of human ERp5. Q15084. ERp5 insulin aggregation, absorbance 650 nm, 90 min. inhibition, % at 9.99 µM. 0.05% of 350,000 active. AID 651711;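 active means mean replicate inhibition above about 25%, with every replicate also reaching it, limit read from the data, passing the limit was not always enough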
# PDI turbidity: blocks human protein disulfide isomerase activity | P07237 | PDI insulin aggregation turbidity, A650, 90 min | inhibition, % at 10 µM | 0.052% of 350,000 active | AID 588391;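 active means mean inhibition across replicates of 30% or more, whatever share of single replicates reach that level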
# HDAC3 inhib: inhibitors of human histone deacetylase 3; recombinant HDAC3, fluorogenic peptide/trypsin coupled, fluorescence; 0.15% of 320,000 active; O15379; inhibition, % at 8.3 µM; AID 2718; in the data active means inhibition above about 26%, passing the limit was not always enough
# Numbers stand for hits; - = inactive; ? = inconclusive; . = no result given. This excerpt belongs to a sample that is enriched for hits.
SMILES,SIRT5 inh,ERAP1 HTS inh,ERp5 inh,PDI turbidity,HDAC3 inhib
CC#CC[N+](C)(C)CCCCCCCC,25,.,-,-,-
C[C@@H]1CN([C@H](C)CO)C(=O)Cc2cc(NS(=O)(=O)c3ccc(Cl)cc3)ccc2O[C@H]1CN(C)Cc1ccc(Cl)c(Cl)c1,-,-,-,.,.
CC(C)CC#Cc1ccc2c(c1)O[C@H](CN(C)C(=O)Nc1ccccc1F)[C@@H](C)CN([C@H](C)CO)S2(=O)=O,-,-,-,.,.
C[N+]1(C2CCC3CCC2C3O)CCCC1 (stereo not drawn),-,-,-,-,-
CN(CCO)c1ccc(C=NNc2ccc([N+](=O)[O-])cc2S(=O)(=O)Nc2ccccc2C(=O)O)cc1,22,-,-,-,?
CC(C)CC(COCc1ccc(C(F)(F)F)cc1)N1CCN(C(=O)c2ccc(C(F)(F)F)cc2)CCC1=O (stereo not drawn),.,-,-,-,39
C#CCOCCOCCOCCNc1nc(N2CCN(C(=O)CCCCCCCCCCNC(=O)[C@H](CCCCN)n3cc(CCO)nn3)CC2)nc(N2CCN(C(=O)CCCCCCCCCCNC(=O)[C@H](CCCN=C(N)N)n3cc(C[C@@H](C)CC)nn3)CC2)n1,.,.,.,-,29
CCc1cccc(C)c1NC(=O)c1cc(=O)[nH]c2ccc(S(=O)(=O)N3CCOCC3)cc12,-,95.4,-,-,-
COc1ccccc1-c1cnc2c(c1)C(=O)N([C@H](C)CO)C[C@H](C)[C@@H](CN(C)C(C)=O)O2,-,-,-,.,.
O=C(C[C@H]1C=C[C@@H](NC(=O)CC2CC2)[C@H](CO)O1)NCc1ccc(Cl)cc1,-,-,-,.,.
O=C(CC1SC(=O)N(c2ccccc2)C1=O)Nc1ccc(Cl)cc1 (stereo not drawn),-,-,-,-,45
CCN1[C@@H]2c3ccc(/C=C/c4ccccc4)c(=O)n3C[C@H]1[C@H](CO)[C@H]2C(=O)N1CCOCC1,-,40,-,.,.
Cc1ccc(S(=O)(=O)N(C)C[C@@H]2OCCCC[C@@H](C)Oc3ccc(NS(=O)(=O)c4ccc(Cl)cc4)cc3C(=O)N([C@H](C)CO)C[C@@H]2C)cc1,-,-,-,.,.
COc1ccc2c3c([nH]c2c1)[C@@H](CO)N(C(=O)C1CCCC1)CC31CCN(C(=O)NC(C)C)CC1,-,-,27,.,.
Cc1ccc(S(=O)(=O)Nc2ccc3c(c2)C(=O)N([C@H](C)CO)C[C@H](C)[C@@H](CN(C)CC2CCCCC2)OCCCC[C@H](C)O3)cc1,-,-,-,.,.
C[C@H](CO)N1C[C@H](C)[C@@H](CN(C)S(=O)(=O)c2ccccc2)Oc2ccc(NC(=O)CCCCCC(=O)Nc3ccccc3N)cc2C1=O,19,-,-,.,.
C[C@H](NC(=O)C[C@H]1C[C@H]2c3cc(NC(=O)c4cccnc4)ccc3O[C@H]2[C@H](CO)O1)c1ccccc1,-,-,-,.,.
CCCCCCCCN1C(=O)[C@H](CC(=O)NCC2CCCCC2)C[C@@]2(C(=O)OCC)CCCC=C12,-,.,-,.,.
Nc1c(/C=C2/C=CC(=O)C(O)=C2)c(=O)nc2sc(CC(=O)N3CCCC3)nn12,29,-,-,-,-
Cc1ccc(C(=O)N2CCN(Cc3ccc4c(c3)OCO4)CC2)cc1S(=O)(=O)N1CCOCC1,16,.,-,-,-
C#CCOCCOCCOCCNc1nc(N2CCN(C(=O)CCCCCCCCCCNC(=O)[C@H](CCCCN)n3cc(C[C@@H](C)CC)nn3)CC2)nc(N2CCN(C(=O)CCCCCCCCCCNC(=O)[C@H](CCCCN)n3cc(C[C@@H](C)CC)nn3)CC2)n1,.,.,.,-,53
COC(=O)Nc1ccc(S(=O)(=O)NNC(=O)c2c(O)c3ccccc3[nH]c2=O)cc1,-,-,-,-,-
CC(=O)N(C)C[C@H]1Oc2ncc(C3=CCCC3)cc2C(=O)N([C@H](C)CO)C[C@H]1C,34,-,-,.,.
C[C@@H]1CN([C@H](C)CO)C(=O)c2cc(C#C[C@@H](C)O)cnc2O[C@@H]1CN(C)C(=O)Cc1ccncc1,-,-,-,.,.
C=CCN(Cc1nc(-c2ccc(OC)cc2)no1)C(=O)c1ccc2c(c1)OCO2,17,-,-,-,-
SMILES,SIRT5 inh,ERAP1 HTS inh,ERp5 inh,PDI turbidity,HDAC3 inhib
Cc1c(NS(=O)(=O)c2ccc(Br)cc2)c(=O)n(-c2ccccc2)n1C,-,-,-,-,-
C[C@H]1CN([C@@H](C)CO)C(=O)Cc2cc(NC(=O)CCCCCC(=O)Nc3ccccc3N)ccc2O[C@H]1CN(C)Cc1ccc(Oc2ccccc2)cc1,20,-,-,.,.
C[C@H](CO)N1C[C@H](C)[C@H](CN(C)Cc2ccc(C(=O)Nc3ccccc3N)cc2)Oc2ccc(NS(=O)(=O)c3ccc(F)cc3)cc2C1=O,.,-,-,.,.
CCOC(=O)C(C)OC(=O)C1=C(C)NC(=O)NC1c1ccc2c(c1)OCO2 (stereo not drawn),20,-,-,-,-
C[C@H]1CN([C@@H](C)CO)C(=O)c2cccc(NC(=O)NC3CCCCC3)c2O[C@@H]1CN(C)S(C)(=O)=O,-,-,-,.,.
CCCc1cc(=O)oc2c(CN3CCN(C)CC3)c(O)c(Cl)cc12,.,.,.,-,-
CCCc1c(C(=O)OCC)[nH]c2c1C(=O)CCC2,29,-,-,.,-
